Experimental findings from the supplement of paper PMC9446081 are described below.

± gives the standard deviation of the averaged measurements.

Assay in all cases: relative enzymatic activity vs untreated control (fraction); higher = less inhibition
Conditions in all cases: 100 µM; incubation time: 2 h at 37 C

One test deals with DNA gyrase. How it is done: (§1)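 In vitro enzymatic inhibition assays (ProFoldin kits) for 12 purified essential E. coli enzymes or complexes, each treated with 218 active antibacterial compounds at 100 µM for 2 h at 37°C. Read-outs were fluorescence or absorbance (phosphate detection, dye binding), converted to activity via standard curves and expressed relative to untreated DMSO controls.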

The target in a further test is DNA helicase (UniProt P0ACB1). On the procedure: as §1
The target in a further test is DNA ligase (UniProt B1XA82). How it is done:
as §1

The target in a further test is DNA polymerase (UniProt P10443). On the procedure: as §1
A further test has as its target DNA primase (UniProt P0ABS7). On the procedure: as §1
The target in a further test is GlmU (UniProt A7ZTU1). On the procedure: as §1
The target of the next test is Guanlyate kinase (UniProt Q0TBG1). How it is done: as §1
In the next test the target is MurA (UniProt Q3YX52). How it is done: as §1
The next test has as its target T1, MurD (UniProt P14900).
T1 sequence (whole entry): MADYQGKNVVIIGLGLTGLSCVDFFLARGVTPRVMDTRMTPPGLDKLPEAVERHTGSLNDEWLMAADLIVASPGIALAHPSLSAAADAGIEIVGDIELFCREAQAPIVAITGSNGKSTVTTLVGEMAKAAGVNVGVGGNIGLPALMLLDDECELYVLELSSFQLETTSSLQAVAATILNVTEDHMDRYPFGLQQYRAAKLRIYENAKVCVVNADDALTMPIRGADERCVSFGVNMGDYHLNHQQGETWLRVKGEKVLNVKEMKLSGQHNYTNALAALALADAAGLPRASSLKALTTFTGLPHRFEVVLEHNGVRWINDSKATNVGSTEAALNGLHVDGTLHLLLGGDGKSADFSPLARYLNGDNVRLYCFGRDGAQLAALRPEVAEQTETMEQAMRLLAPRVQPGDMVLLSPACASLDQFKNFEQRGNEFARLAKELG
How it is done:
as §1

For the next test, the target named is T2, MurF (UniProt P11880).
T2 sequence (whole entry): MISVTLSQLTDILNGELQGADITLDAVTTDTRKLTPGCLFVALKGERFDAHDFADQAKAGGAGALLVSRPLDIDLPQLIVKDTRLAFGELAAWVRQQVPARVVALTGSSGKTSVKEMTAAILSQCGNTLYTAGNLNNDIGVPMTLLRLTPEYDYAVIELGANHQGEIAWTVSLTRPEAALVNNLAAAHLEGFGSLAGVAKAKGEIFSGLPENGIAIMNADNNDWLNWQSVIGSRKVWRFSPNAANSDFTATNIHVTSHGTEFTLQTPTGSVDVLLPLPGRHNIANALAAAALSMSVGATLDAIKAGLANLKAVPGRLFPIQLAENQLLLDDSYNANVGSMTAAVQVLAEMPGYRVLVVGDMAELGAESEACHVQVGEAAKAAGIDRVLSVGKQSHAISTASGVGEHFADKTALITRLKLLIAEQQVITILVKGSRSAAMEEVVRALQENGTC
How it is done: as §1

A further test concerns RNA polymerase. How it is done: as §1

Sequence of DNA helicase (P0ACB1 whole entry): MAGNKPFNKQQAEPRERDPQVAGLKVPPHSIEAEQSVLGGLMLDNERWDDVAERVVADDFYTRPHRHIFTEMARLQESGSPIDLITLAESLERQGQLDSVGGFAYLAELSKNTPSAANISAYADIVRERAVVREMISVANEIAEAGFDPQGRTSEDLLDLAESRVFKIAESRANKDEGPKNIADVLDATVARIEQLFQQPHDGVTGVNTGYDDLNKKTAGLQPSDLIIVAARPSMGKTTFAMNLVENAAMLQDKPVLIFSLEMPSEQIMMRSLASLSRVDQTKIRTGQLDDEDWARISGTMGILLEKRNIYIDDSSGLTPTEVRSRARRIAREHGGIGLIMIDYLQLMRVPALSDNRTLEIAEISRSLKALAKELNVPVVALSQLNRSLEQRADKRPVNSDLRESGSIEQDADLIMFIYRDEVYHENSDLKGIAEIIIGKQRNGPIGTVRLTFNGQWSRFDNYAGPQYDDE
Sequence of Guanlyate kinase (Q0TBG1 whole entry): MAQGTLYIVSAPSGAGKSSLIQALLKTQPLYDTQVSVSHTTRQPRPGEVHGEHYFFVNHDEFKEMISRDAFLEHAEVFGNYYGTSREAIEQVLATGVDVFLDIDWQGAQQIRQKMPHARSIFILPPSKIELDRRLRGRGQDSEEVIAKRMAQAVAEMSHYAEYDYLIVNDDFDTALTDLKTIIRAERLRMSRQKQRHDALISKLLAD
Sequence of DNA primase (P0ABS7 whole entry): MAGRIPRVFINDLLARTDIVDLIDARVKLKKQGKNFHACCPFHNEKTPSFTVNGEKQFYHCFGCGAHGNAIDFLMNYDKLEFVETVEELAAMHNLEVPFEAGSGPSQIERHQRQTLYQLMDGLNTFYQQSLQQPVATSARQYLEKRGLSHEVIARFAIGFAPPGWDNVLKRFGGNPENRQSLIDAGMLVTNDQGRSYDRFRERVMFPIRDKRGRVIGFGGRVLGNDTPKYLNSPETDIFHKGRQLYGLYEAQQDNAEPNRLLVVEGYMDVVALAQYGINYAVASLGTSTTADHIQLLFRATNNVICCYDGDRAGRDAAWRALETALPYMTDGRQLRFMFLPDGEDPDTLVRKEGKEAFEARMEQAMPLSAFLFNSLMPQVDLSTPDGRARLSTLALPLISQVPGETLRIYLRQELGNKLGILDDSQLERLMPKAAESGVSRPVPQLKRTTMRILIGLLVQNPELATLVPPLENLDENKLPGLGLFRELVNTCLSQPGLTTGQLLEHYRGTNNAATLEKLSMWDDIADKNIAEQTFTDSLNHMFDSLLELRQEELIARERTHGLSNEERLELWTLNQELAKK
Sequence of DNA ligase (B1XA82 whole entry): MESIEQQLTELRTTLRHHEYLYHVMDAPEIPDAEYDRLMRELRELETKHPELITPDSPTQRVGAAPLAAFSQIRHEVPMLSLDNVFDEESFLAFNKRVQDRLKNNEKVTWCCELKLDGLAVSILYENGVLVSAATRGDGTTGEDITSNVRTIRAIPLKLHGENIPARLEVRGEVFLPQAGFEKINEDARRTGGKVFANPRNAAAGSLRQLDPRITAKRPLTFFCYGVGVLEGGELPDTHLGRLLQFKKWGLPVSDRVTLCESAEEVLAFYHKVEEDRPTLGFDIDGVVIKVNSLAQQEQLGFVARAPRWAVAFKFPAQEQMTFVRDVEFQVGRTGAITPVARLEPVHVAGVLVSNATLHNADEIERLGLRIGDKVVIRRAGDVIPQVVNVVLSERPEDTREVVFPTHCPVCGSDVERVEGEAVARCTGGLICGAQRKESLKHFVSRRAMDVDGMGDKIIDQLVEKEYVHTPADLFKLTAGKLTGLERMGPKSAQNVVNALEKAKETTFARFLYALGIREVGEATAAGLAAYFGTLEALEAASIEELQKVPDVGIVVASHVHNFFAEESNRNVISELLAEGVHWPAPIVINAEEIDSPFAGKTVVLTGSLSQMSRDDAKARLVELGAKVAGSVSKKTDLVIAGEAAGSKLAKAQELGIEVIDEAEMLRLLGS
Sequence of MurA (Q3YX52 whole entry): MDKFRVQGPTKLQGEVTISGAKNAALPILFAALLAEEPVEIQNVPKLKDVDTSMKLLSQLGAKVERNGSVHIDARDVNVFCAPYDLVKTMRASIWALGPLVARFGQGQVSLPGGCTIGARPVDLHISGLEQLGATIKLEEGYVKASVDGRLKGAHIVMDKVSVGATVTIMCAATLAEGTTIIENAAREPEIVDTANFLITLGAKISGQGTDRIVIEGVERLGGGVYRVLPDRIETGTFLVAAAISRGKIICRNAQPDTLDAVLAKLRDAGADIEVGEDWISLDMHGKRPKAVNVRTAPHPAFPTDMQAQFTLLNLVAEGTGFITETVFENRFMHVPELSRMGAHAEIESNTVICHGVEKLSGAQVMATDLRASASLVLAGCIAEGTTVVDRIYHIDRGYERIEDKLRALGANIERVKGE
Sequence of GlmU (A7ZTU1 whole entry, looked up): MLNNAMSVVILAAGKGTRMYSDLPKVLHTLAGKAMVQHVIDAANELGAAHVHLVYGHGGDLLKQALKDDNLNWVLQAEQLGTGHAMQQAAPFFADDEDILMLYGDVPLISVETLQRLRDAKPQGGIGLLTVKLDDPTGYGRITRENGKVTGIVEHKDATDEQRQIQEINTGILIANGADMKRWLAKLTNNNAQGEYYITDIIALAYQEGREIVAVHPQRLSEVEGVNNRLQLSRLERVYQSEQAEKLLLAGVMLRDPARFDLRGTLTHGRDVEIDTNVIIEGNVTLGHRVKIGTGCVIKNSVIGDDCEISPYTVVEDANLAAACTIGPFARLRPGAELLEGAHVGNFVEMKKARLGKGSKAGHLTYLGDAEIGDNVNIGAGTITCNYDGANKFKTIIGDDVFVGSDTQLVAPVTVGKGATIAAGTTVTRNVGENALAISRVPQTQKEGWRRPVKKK
Sequence of DNA polymerase (P10443 whole entry): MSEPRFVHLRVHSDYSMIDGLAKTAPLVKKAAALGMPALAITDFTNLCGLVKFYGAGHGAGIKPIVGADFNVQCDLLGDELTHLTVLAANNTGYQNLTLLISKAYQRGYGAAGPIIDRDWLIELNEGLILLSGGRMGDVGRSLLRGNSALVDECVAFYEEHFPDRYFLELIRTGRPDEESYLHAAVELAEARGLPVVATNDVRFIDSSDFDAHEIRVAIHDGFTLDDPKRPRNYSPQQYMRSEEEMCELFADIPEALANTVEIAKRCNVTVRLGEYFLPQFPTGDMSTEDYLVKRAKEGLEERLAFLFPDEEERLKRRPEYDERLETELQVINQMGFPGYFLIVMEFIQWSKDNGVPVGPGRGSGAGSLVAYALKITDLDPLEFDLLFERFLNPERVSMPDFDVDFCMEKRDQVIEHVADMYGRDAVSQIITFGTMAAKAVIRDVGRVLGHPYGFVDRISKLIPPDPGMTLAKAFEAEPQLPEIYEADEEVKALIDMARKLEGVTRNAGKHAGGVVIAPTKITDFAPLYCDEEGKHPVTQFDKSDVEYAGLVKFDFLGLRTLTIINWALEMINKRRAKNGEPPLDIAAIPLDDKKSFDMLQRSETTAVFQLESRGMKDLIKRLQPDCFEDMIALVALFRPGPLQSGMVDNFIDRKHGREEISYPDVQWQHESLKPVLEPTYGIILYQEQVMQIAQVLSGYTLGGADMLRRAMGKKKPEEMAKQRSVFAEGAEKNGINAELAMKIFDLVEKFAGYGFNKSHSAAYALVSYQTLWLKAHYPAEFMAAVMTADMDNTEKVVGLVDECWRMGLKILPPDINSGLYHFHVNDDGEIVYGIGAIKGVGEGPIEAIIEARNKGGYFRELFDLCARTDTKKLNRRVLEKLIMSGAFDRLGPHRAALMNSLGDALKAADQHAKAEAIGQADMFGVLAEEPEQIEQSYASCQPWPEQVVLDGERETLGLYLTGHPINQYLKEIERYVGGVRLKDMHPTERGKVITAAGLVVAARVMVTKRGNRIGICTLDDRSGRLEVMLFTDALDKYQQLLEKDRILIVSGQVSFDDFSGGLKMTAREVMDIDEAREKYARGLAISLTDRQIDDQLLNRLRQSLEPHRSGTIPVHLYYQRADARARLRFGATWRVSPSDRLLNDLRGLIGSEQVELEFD

As for `O=c1[nH]cc(F)c(=O)[nH]1`, the relative enzymatic activity in the test with DNA gyrase amounted to 0.73 ± 0.39; with DNA helicase, 0.568 ± 0.12; in the test with DNA ligase, 0.9871 ± 0.0093; with DNA polymerase, 0.593 ± 0.47; with DNA primase it was 0.852 ± 0.023; with GlmU, 0.981 ± 0.051. Moreover, the relative enzymatic activity was 0.86 ± 0.071 with Guanlyate kinase; 0.673 ± 0.18 with MurA; 0.572 ± 0.36 in the test with MurD; 0.972 ± 0.2 with MurF; 0.688 ± 0.065 with RNA polymerase.
Regarding `NCCCC[C@H](NC(=O)[C@@H](NC(=O)[C@H](Cc1c[nH]c2ccccc12)NC(=O)[C@H](CCCCN)NC(=O)[C@H](CCCCN)NC(=O)[C@H](Cc1c[nH]c2ccccc12)NC(=O)[C@H](Cc1c[nH]c2ccccc12)NC(=O)[C@H](CCCCN)NC(=O)[C@@H](N)CCCCN)C(c1ccccc1)c1ccccc1)C(N)=O`, the relative enzymatic activity with DNA gyrase came to 0.0308 ± 0.044; in the test with DNA helicase, 0.0869 ± 0.0012; with DNA ligase, 1.12 ± 0.43; with DNA polymerase it was 0.0842 ± 0.0071; in the test with DNA primase, 0.299 ± 0.053; in the test with GlmU it was 0.879 ± 0.061. In addition, the relative enzymatic activity in the test with Guanlyate kinase was 0.355 ± 0.02; with MurA, 0.477 ± 0.43; with MurD, 0.568 ± 0.41; with MurF, 0.833 ± 0.18; in the test with RNA polymerase it was 0.0964 ± 0.032.
Turning to `CO[C@@]12[C@@H]3N[C@@H]3CN1C1=C(C(=O)C(N)=C(C)C1=O)[C@@H]2COC(N)=O`, the relative enzymatic activity in the test with DNA gyrase was found to be 1.25 ± 0.4; with DNA helicase, 0.689 ± 0.37; with DNA ligase, 0.844 ± 0.031; with DNA polymerase it was 1.17 ± 0.19; with DNA primase, 0.837 ± 0.014; with GlmU it was 0.979 ± 0.0078. The relative enzymatic activity with Guanlyate kinase was 0.861 ± 0.01; with MurA, 0.431 ± 0.072; with MurD it was 0.615 ± 0.42; with MurF it was 0.942 ± 0.24; in the test with RNA polymerase, 0.82 ± 0.035.
Consider `CN(C)C1C(O)=C(C(N)=O)C(=O)C2(O)C(O)=C3C(=O)c4c(O)cccc4C(C)(O)C3C(O)C12.Cl` (stereo not drawn), for which the relative enzymatic activity in the test on DNA gyrase was determined as 0.0137 ± 0.019; with DNA helicase, 0.171 ± 0.03; with DNA ligase, 0.908 ± 0.21; with DNA polymerase, 0.4407 ± 0.0041; with DNA primase, 0.517 ± 0.0096; in the test with GlmU, 1.02 ± 0.013. Moreover, the relative enzymatic activity worked out at 0.521 ± 0.0059 in the test with Guanlyate kinase; 0.0726 ± 0.028 in the test with MurA; 0.635 ± 0.42 in the test with MurD; 1.02 ± 0.25 with MurF; 0.177 ± 0.017 in the test with RNA polymerase.
For `CCOC(=O)OC(C)OC(=O)C1N2C(=O)C(NC(=O)C(N)c3ccccc3)C2SC1(C)C.Cl` (stereo not drawn), the relative enzymatic activity in the test on DNA gyrase amounted to 0.992 ± 0.22; in the test with DNA helicase, 0.463 ± 0.04; in the test with DNA ligase, 0.901 ± 0.089; in the test with DNA polymerase, 1.09 ± 0.16; in the test with DNA primase, 0.841 ± 0.011; in the test with GlmU it was 1.04 ± 0.033. For the same compound, the relative enzymatic activity with Guanlyate kinase came to 0.975 ± 0.026; with MurA, 0.82 ± 0.1; with MurD it was 0.598 ± 0.42; with MurF, 0.981 ± 0.23; in the test on RNA polymerase, 0.803 ± 0.031.
Turning to `CCC(C)CCCCC(=O)NC(CCN)C(=O)NC(C(=O)NC(CCN)C(=O)NC1CCNC(=O)C(C(C)O)NC(=O)C(CCN)NC(=O)C(CCN)NC(=O)C(CC(C)C)NC(=O)C(Cc2ccccc2)NC(=O)C(CCN)NC1=O)C(C)O.O=S(=O)(O)O` (stereo not drawn), the relative enzymatic activity with DNA gyrase came out at 1.09 ± 0.019; with DNA helicase it was 0.653 ± 0.23; with DNA ligase, 0.982 ± 0.031; in the test with DNA polymerase, 1.36 ± 0.48; with DNA primase it was 0.688 ± 0.15; with GlmU, 1.037 ± 0.0054. Further, the relative enzymatic activity with Guanlyate kinase amounted to 0.9729 ± 0.0096; with MurA, 0.649 ± 0.024; in the test with MurD it was 0.639 ± 0.43; with MurF, 0.894 ± 0.25; in the test on RNA polymerase, 0.892 ± 0.046.
For the compound `CON=C(C(=O)N[C@@H]1C(=O)N2C(C(=O)OCOC(=O)C(C)(C)C)=C(C=Cc3scnc3C)CS[C@H]12)c1csc(N)n1`, the relative enzymatic activity in the test with DNA gyrase was 0.622 ± 0.19; in the test with DNA helicase, 0.322 ± 0.0034; with DNA ligase it was 0.899 ± 0.1; with DNA polymerase it was 0.496 ± 0.7; with DNA primase, 0.83003 ± 0.00016; in the test with GlmU, 0.838 ± 0.01. The relative enzymatic activity with Guanlyate kinase worked out at 0.842 ± 0.11; with MurA it was 0.335 ± 0.12; with MurD, 0.147 ± 0.21; with MurF it was 0.855 ± 0.25; in the test on RNA polymerase it was 0.945 ± 0.2.
For `CCC=C(C(=O)NC1C(=O)N2C(C(=O)OCOC(=O)C(C)(C)C)=C(COC(N)=O)CSC12)c1csc(N)n1.Cl` (stereo not drawn), the relative enzymatic activity amounted to 0.924 ± 0.071 in the test on DNA gyrase; 0.354 ± 0.016 with DNA helicase; 0.883 ± 0.11 with DNA ligase; 1.17 ± 0.27 with DNA polymerase; 0.907 ± 0.088 with DNA primase; 0.939 ± 0.024 with GlmU. The relative enzymatic activity came to 1.02 ± 0.098 with Guanlyate kinase; 0.293 ± 0.18 with MurA; 0.576 ± 0.37 in the test with MurD; 0.941 ± 0.21 in the test with MurF; 0.977 ± 0.094 in the test on RNA polymerase.
